Data as given in PubChem BioAssay (NCI).
Several values for one entry are separate records, joined by “and”; a condition that tells them apart may be missing. Identical values can stand only once. Compounds without any hit were thinned out: in the full panel of roughly 83,000, 20% have a hit.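 Step 1: grow cells in 96-well plates. Step 2: add test compound at a single concentration. Step 3: incubate 48 h. Step 4: record percent growth.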 Activity calls are given as the source filed them. The calls were made as follows: active = growth percent below 10; inactive = the rest.

How the values were obtained:
Assay in all cases: NCI-60 one-dose screen, 48 h (100 = growth as untreated, 0 = no growth, -100 = all killed)
Settings in all cases: 10 µM unless noted
HCT-15 colon = system: HCT-15 colon
HT29 colon = system: HT29 colon
SNB-75 CNS = system: SNB-75 CNS
SNB-19 CNS = system: SNB-19 CNS
U251 CNS = system: U251 CNS
PC-3 prostate = system: PC-3 prostate
SK-MEL-5 melanoma = system: SK-MEL-5 melanoma
UACC-62 melanoma = system: UACC-62 melanoma
LOX IMVI melanoma = system: LOX IMVI melanoma
SK-MEL-28 melanoma = system: SK-MEL-28 melanoma
SK-MEL-2 melanoma = system: SK-MEL-2 melanoma
EKVX NSCLC = system: EKVX NSCLC
SN12C renal = system: SN12C renal
UO-31 renal = system: UO-31 renal
TK-10 renal = system: TK-10 renal
ACHN renal = system: ACHN renal
CAKI-1 renal = system: CAKI-1 renal
A498 renal = system: A498 renal
CCRF-CEM leukemia = system: CCRF-CEM leukemia
MOLT-4 leukemia = system: MOLT-4 leukemia

| Structure (SMILES) | growth (HCT-15 colon) | growth (HT29 colon) | growth (SNB-75 CNS) | growth (SNB-19 CNS) | growth (U251 CNS) | growth (PC-3 prostate) | growth (SK-MEL-5 melanoma) | growth (UACC-62 melanoma) | growth (LOX IMVI melanoma) | growth (SK-MEL-28 melanoma) | growth (SK-MEL-2 melanoma) | growth (EKVX NSCLC) | growth (SN12C renal) | growth (UO-31 renal) | growth (TK-10 renal) | growth (ACHN renal) | growth (CAKI-1 renal) | growth (A498 renal) | growth (CCRF-CEM leukemia) | growth (MOLT-4 leukemia) |
| --- | --- | --- | --- | --- | --- | --- | --- | --- | --- | --- | --- | --- | --- | --- | --- | --- | --- | --- | --- | --- |
| CCCCOc1cc(C(=O)NCCN(CC)CC)c2ccccc2n1 | 96.5% (inactive) and 100% (inactive) | 57.7% (inactive) and 92.4% (inactive) | 75.2% (inactive) and 88.9% (inactive) | 90.1% (inactive) and 91.9% (inactive) | 83.4% (inactive) and 92.2% (inactive) | 73.9% (inactive) and 96% (inactive) | 86.4% (inactive) and 94.5% (inactive) | 95.6% (inactive) and 90.1% (inactive) | 88.4% (inactive) and 110% (inactive) | 102% (inactive) and 104% (inactive) | 120% (inactive) and 99.6% (inactive) | 74.9% (inactive) | 86.7% (inactive) and 93.5% (inactive) | 59.1% (inactive) and 78% (inactive) | 100% (inactive) | 90.1% (inactive) and 99.7% (inactive) | 73.6% (inactive) and 92.8% (inactive) | 81.1% (inactive) and 95.4% (inactive) | 89.4% (inactive) | 98% (inactive) and 101% (inactive) |
| CNC(=O)c1ccc(C)c(-n2c(C)cc(OCc3ccc(F)cc3F)c(Br)c2=O)c1 | 91% (inactive) and 97.1% (inactive) | 56.4% (inactive) and 76.5% (inactive) | 63.3% (inactive) and 86.1% (inactive) | 75.8% (inactive) and 91.1% (inactive) | 80.1% (inactive) and 78.6% (inactive) | 74.8% (inactive) and 66.5% (inactive) | 56.4% (inactive) and 87.9% (inactive) | 56.5% (inactive) and 73.4% (inactive) | 83.2% (inactive) and 93.6% (inactive) | 104% (inactive) and 97.9% (inactive) | 89.3% (inactive) | 78.7% (inactive) and 87.7% (inactive) | 83.7% (inactive) and 86.1% (inactive) | 52.5% (inactive) and 71.8% (inactive) | 74.6% (inactive) and 102% (inactive) | 68.6% (inactive) and 88.2% (inactive) | 62.9% (inactive) and 79.1% (inactive) | 78.7% (inactive) | 77.4% (inactive) and 89.1% (inactive) | 78.8% (inactive) and 91.8% (inactive) |
| Cc1cc(C)c(N)c(Br)c1 | 106% (inactive) and 95.4% (inactive) | 102% (inactive) and 90.4% (inactive) | 83.3% (inactive) and 74.5% (inactive) | 107% (inactive) and 94.7% (inactive) | 105% (inactive) and 104% (inactive) | 102% (inactive) and 91.9% (inactive) | 103% (inactive) and 96.3% (inactive) | 108% (inactive) and 94.5% (inactive) | 106% (inactive) and 96.4% (inactive) | 110% (inactive) and 102% (inactive) | 96.9% (inactive) and 99.3% (inactive) | 110% (inactive) and 97.1% (inactive) | 110% (inactive) and 101% (inactive) | 92.3% (inactive) and 87.9% (inactive) | 108% (inactive) and 112% (inactive) | 106% (inactive) and 95.4% (inactive) | 91.4% (inactive) and 74.5% (inactive) | 134% (inactive) and 88.8% (inactive) | 97.4% (inactive) and 90.1% (inactive) | 106% (inactive) and 111% (inactive) |
| CCC(=O)C(CC)c1cccc(OC)c1 (stereo not given) | 103% (inactive) | 103% (inactive) | 76.7% (inactive) | 111% (inactive) | 99.4% (inactive) | 98.8% (inactive) | 101% (inactive) | 108% (inactive) | 100% (inactive) | 106% (inactive) | 116% (inactive) | 106% (inactive) | 112% (inactive) | 89.9% (inactive) | 101% (inactive) | 106% (inactive) | 94.4% (inactive) | 87.8% (inactive) | 93.8% (inactive) | 98.4% (inactive) |
| CC1=C[C@H]2c3c(c(O)c(O)c4oc5cc(O)cc(O)c5c(=O)c34)[C@H](c3cc(O)c(O)c4oc5cc(O)cc(O)c5c(=O)c34)[C@H]2C(C)(C)C1 | 15.4% (inactive) and 3.72% (active) | -1.98% (active) and -20.8% (active) | 24.1% (inactive) and -10.6% (active) | 13.3% (inactive) and -11.3% (active) | 0.997% (active) and -15.3% (active) | 14.4% (inactive) and -26.9% (active) | -84.2% (active) and -98.1% (active) | -43.1% (active) and -68.9% (active) | -93.9% (active) and -100% (active) | 10.3% (inactive) and -22.8% (active) | -20% (active) and -41.4% (active) | 21.4% (inactive) and -31.9% (active) | 9.13% (active) and -8.98% (active) | -5.69% (active) and -75.2% (active) | 30.1% (inactive) and -5.84% (active) | 18.1% (inactive) and -7.12% (active) | -20.5% (active) and -2.78% (active) | -4.52% (active) and -73.5% (active) | 6.01% (active) and -9.45% (active) | 7.66% (active) and -18.8% (active) |
| Cc1nnc(NC/C=C/c2ccccc2)s1 | 98.3% (inactive) and 104% (inactive) | 107% (inactive) and 116% (inactive) | 86.3% (inactive) and 103% (inactive) | 108% (inactive) and 113% (inactive) | 97.8% (inactive) | 94% (inactive) and 99.5% (inactive) | 101% (inactive) and 102% (inactive) | 104% (inactive) | 96.1% (inactive) and 97.5% (inactive) | 104% (inactive) and 103% (inactive) | 122% (inactive) | 101% (inactive) | 105% (inactive) and 108% (inactive) | 87.1% (inactive) and 91.2% (inactive) | 96.4% (inactive) and 111% (inactive) | 103% (inactive) and 112% (inactive) | 112% (inactive) | 96.1% (inactive) | 113% (inactive) | 92.8% (inactive) and 111% (inactive) |
| O=C1c2ccccc2C(=O)c2c(NCCNCCO)ccc(NCCNCCO)c21 | 70.2% (inactive) and 75.4% (inactive) and 72.6% (inactive) | 2.99% (active) and 16.2% (inactive) and 14.9% (inactive) | -26.9% (active) and -4.55% (active) and -6.89% (active) | -11% (active) and 14.5% (inactive) and 7.49% (active) | -4.94% (active) and 5.29% (active) | -58.4% (active) and 36.2% (inactive) and 20.3% (inactive) | -50.5% (active) and 7.59% (active) and 3.46% (active) | -73.4% (active) and 10.3% (inactive) and 6.9% (active) | -35.6% (active) and 0.446% (active) and 1.46% (active) | -36.8% (active) and 31.2% (inactive) and 16.9% (inactive) | -75.2% (active) and -0.89% (active) and -16.8% (active) | 38.4% (inactive) and 48.9% (inactive) | -0.766% (active) and 4.9% (active) and 7.36% (active) | -5.63% (active) and 55.9% (inactive) and 44.7% (inactive) | 21.8% (inactive) and 54.6% (inactive) and 38.8% (inactive) | 17.9% (inactive) and 24.5% (inactive) and 22.7% (inactive) | 19.8% (inactive) and 50.9% (inactive) and 35.4% (inactive) | -4.91% (active) and 79.3% (inactive) and 29.9% (inactive) | 153% (inactive) and 10.2% (inactive) and 1.67% (active) | 143% (inactive) and -3.2% (active) and -1.56% (active) |
| NCCSC(C[N+](=O)[O-])c1ccccc1Cl (stereo not given) | 22.4% (inactive) | 36% (inactive) | 105% (inactive) | 102% (inactive) | 77.6% (inactive) | 68.1% (inactive) | 85.1% (inactive) | 92.6% (inactive) | 31.4% (inactive) | -20.5% (active) | 34.9% (inactive) | 100% (inactive) | 104% (inactive) | 63.3% (inactive) | 51.8% (inactive) | 107% (inactive) | 99.8% (inactive) | 36% (inactive) | 0.339% (active) | -32.1% (active) |
| Oc1c(CN2CCCCC2)ccc2cccnc12 | 33.6% (inactive) and 30.3% (inactive) | 66.6% (inactive) and 28.6% (inactive) | 82.5% (inactive) and 85.6% (inactive) | 65.9% (inactive) and 74.1% (inactive) | 41.8% (inactive) and 38.7% (inactive) | 52.1% (inactive) and 39% (inactive) | 45% (inactive) and -25.6% (active) | 46% (inactive) and 45.6% (inactive) | 27.3% (inactive) and 44.1% (inactive) | 85.2% (inactive) and 85.7% (inactive) | 96.9% (inactive) and 82.4% (inactive) | 71.3% (inactive) | 58.2% (inactive) and 59.2% (inactive) | 8.37% (active) and -0.287% (active) | 40.8% (inactive) and 48.7% (inactive) | 7.15% (active) and 9.28% (active) | 2.08% (active) | 61.4% (inactive) and 62.9% (inactive) | 16.6% (inactive) | 38.2% (inactive) and 36% (inactive) |
